The full data set covers some 21,000 targets. This sample favours those with the largest changes.

Compound in the assay: CC1Cc2ccccc2N1C(=O)C1CCCN(C1)C(=O)CCl (mixture of isomers) [TRIM25 ligand 11 (diastereomer mixture)]
In words: probe-labelled cysteine peptide fold change vs DMSO (competition) (log2 fold change); higher = less target engagement (more negative = stronger competition). The settings on record: THP-1, incubation time: 4 h.
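Further: competitive chemoproteomic profiling in live THP-1 cells with an iodoacetamide desthiobiotin (IA-DTB) probe, comparing probe-labelled peptide intensities in compound-treated cells against DMSO-treated controls.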

UniProt Q7Z408, sequence (Q7Z408 whole entry): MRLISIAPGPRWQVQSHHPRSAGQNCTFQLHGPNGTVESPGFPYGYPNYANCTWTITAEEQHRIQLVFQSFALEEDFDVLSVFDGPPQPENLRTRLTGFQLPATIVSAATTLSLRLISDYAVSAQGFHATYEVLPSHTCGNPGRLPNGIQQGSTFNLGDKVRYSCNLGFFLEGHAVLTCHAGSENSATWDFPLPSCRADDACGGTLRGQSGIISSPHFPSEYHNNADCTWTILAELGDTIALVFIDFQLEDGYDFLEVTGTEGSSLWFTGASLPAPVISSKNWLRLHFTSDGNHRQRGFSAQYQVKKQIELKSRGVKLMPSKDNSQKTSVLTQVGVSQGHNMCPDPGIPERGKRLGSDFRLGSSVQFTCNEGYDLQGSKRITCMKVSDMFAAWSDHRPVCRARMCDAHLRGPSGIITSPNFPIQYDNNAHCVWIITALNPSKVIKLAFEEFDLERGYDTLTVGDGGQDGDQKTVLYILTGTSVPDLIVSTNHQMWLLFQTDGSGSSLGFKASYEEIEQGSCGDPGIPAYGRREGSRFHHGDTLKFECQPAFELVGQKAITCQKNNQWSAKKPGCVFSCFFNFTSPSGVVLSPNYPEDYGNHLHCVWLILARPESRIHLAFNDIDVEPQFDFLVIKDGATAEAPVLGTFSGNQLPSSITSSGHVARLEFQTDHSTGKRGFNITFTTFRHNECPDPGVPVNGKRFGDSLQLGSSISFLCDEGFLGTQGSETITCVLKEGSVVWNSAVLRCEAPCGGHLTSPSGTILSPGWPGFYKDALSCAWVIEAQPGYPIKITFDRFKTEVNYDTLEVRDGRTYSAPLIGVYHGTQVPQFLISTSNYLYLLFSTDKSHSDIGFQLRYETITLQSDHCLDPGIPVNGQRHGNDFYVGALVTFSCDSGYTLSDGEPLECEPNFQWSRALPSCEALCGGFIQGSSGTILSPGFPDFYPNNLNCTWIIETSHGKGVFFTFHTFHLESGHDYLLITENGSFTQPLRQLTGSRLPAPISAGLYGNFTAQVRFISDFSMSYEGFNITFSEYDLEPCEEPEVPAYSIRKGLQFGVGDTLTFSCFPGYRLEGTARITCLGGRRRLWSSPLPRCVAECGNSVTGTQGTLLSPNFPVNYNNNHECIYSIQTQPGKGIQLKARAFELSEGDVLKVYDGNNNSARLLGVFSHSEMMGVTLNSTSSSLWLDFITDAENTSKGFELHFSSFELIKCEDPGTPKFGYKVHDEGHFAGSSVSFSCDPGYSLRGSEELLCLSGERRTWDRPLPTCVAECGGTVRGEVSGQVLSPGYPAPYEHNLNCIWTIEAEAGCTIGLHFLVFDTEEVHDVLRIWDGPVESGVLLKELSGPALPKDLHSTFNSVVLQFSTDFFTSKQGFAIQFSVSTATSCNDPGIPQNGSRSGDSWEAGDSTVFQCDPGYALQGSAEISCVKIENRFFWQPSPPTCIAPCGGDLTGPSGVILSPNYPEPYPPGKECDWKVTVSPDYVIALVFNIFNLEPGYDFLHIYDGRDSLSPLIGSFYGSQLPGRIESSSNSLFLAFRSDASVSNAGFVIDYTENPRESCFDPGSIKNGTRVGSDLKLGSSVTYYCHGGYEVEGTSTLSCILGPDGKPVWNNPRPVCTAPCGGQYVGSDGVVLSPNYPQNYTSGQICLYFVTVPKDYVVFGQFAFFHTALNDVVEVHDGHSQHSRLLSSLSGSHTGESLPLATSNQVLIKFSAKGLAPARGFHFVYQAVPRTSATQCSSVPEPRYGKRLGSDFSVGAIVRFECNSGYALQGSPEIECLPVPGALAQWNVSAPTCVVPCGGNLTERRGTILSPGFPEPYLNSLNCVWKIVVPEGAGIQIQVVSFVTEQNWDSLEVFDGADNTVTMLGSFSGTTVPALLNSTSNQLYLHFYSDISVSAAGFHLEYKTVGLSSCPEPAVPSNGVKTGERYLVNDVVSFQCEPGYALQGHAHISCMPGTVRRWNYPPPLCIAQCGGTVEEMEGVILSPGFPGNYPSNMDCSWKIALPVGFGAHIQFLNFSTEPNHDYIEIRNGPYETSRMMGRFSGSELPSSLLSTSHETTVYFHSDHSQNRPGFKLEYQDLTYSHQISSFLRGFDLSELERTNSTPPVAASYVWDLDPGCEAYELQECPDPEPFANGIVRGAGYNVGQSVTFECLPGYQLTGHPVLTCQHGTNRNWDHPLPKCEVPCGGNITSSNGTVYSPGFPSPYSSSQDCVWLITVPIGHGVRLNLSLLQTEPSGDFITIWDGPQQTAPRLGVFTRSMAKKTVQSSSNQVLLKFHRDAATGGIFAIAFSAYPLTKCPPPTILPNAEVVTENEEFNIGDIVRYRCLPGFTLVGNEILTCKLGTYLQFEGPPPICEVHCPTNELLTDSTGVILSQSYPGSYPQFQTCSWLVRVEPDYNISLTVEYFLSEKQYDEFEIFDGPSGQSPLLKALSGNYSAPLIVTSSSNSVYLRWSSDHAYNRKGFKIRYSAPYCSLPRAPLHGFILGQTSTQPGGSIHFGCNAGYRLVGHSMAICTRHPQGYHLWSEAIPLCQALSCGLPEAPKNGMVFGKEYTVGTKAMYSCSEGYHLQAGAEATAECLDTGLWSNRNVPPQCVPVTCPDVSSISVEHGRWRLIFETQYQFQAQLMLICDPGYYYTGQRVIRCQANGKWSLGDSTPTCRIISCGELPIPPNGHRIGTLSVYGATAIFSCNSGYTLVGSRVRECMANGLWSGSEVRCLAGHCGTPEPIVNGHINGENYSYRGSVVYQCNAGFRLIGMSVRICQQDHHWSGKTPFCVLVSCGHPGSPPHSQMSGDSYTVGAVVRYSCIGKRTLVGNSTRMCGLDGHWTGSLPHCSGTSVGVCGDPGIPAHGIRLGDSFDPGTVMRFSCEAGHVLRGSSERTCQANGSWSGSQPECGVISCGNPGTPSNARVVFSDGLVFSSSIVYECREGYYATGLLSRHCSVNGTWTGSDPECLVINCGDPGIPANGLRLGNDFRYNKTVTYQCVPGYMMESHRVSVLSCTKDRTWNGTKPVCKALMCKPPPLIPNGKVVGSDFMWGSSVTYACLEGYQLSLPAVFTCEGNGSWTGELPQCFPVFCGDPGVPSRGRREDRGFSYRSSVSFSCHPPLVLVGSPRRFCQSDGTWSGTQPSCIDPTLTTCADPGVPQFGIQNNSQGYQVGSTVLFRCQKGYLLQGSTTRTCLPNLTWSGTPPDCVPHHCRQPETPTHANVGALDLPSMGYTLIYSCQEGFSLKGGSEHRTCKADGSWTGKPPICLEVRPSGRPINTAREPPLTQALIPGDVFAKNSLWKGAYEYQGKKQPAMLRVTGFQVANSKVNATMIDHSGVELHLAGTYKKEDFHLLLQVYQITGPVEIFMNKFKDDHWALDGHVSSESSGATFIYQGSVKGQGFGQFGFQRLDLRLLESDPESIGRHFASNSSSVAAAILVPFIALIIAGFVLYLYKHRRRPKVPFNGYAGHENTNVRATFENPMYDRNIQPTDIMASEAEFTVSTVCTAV
UniProt Q5T1V6, sequence (Q5T1V6 whole entry, looked up): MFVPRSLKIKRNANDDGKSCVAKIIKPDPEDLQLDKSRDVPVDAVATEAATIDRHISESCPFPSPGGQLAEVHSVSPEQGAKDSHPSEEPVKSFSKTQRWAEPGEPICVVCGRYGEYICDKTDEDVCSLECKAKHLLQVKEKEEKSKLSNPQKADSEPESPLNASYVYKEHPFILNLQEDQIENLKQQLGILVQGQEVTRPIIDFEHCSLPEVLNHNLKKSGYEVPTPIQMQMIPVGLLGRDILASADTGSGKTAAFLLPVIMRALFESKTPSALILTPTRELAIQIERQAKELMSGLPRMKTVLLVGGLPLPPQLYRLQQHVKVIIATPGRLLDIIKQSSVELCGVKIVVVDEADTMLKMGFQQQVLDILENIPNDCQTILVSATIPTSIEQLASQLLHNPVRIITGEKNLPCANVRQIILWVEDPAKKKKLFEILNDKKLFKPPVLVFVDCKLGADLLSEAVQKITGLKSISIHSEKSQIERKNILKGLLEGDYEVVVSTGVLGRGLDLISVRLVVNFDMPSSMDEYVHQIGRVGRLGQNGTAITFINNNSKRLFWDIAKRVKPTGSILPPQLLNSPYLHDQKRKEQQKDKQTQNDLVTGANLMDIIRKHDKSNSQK
UniProt Q86XP3, sequence (Q86XP3 whole entry, looked up): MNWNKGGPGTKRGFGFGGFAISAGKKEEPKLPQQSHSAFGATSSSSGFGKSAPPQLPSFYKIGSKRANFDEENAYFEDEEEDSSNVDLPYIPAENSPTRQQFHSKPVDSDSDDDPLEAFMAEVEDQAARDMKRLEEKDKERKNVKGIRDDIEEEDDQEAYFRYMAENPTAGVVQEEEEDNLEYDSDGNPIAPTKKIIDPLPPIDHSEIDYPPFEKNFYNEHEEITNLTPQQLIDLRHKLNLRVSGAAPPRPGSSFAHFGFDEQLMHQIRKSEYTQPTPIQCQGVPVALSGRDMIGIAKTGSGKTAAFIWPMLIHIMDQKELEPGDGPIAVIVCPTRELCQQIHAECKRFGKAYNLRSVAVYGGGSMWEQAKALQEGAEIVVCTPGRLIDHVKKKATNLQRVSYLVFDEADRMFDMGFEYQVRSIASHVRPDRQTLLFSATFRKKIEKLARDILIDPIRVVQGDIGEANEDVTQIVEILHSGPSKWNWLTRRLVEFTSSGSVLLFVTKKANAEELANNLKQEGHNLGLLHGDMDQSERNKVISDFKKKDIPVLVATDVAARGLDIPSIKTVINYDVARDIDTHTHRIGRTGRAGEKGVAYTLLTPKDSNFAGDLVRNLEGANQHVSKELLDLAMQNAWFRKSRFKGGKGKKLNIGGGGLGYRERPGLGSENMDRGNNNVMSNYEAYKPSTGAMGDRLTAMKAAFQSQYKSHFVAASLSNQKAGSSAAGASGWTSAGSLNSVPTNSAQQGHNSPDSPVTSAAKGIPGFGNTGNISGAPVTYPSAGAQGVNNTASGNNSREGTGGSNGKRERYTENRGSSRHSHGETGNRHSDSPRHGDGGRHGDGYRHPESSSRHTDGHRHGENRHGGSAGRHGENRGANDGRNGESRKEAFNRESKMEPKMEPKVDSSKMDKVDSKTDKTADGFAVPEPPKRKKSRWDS
UniProt P14854, sequence (P14854 whole entry, looked up): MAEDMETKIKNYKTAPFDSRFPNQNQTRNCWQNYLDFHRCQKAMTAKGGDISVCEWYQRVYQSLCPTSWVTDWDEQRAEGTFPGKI

Turning to “CSMD2_Q7Z408-3_2_CDAHLR (UniProt Q7Z408)”, the “probe-labelled cysteine peptide fold change” value was -0.56 (10 µM) and -0.972 (50 µM).

For “CPNE2_Q96FN4_265_DSVPLEFECINPK (UniProt Q96FN4)”, the “probe-labelled cysteine peptide fold change” value (10 µM) is -0.22 and the “probe-labelled cysteine peptide fold change” value (50 µM) was -0.165.

For the target “CRYBG1_Q9Y4K1_1404_ISSVQPICLDSFTGPR (UniProt Q9Y4K1)”, the “probe-labelled cysteine peptide fold change” value was 0.199 (10 µM) and -0.0158 (50 µM).

With “CTSH_P09668_272_TGIYSSTSCHK (UniProt P09668)”, the “probe-labelled cysteine peptide fold change” value was 0.223 (10 µM) and -0.279 (50 µM).

For the target “CRYL1_Q9Y2S2_141_QCIVAHPVNPPYYIPLVELVPHPETAPTTVDR (UniProt Q9Y2S2)”, the “probe-labelled cysteine peptide fold change” value is 0.0328 (10 µM) and -0.0222 (50 µM).

With “DIP2A_Q14689_543_ALTQACGYSEAETLTNVLDFKR (UniProt Q14689)”, the “probe-labelled cysteine peptide fold change” value (10 µM) came out at 0.205 and the “probe-labelled cysteine peptide fold change” value (50 µM) was found to be 0.286.

With “DNAJB14_Q8TBM8_77_KPSGSGDQSKPNCTK (UniProt Q8TBM8)”, the “probe-labelled cysteine peptide fold change” value is -0.262 (10 µM) and -0.569 (50 µM).

With “COX6B1_P14854_54_GGDISVCEWYQR (UniProt P14854)”, the “probe-labelled cysteine peptide fold change” value is, setting by setting: (10 µM) -0.188; (50 µM) -0.269.

Turning to “CTNNA1_P35221_772_TIADHCPDSACK (UniProt P35221)”, the “probe-labelled cysteine peptide fold change” value is, setting by setting: (10 µM) -0.0482; (50 µM) -0.0902.

On to “CORO1A_P31146_332_RGLEVNKCEIAR (UniProt P31146)”, for which the “probe-labelled cysteine peptide fold change” value reads like this: (10 µM) -0.603; (50 µM) -0.342.

Turning to “DCTPP1_Q9H773_110_CRVDLPLAVLSK (UniProt Q9H773)”, the “probe-labelled cysteine peptide fold change” value by setting is: (10 µM) -0.361; (50 µM) -0.184.

On to “DDX3X_O00571_128_WCDKSDEDDWSK (UniProt O00571)”, for which the “probe-labelled cysteine peptide fold change” value reads like this: (10 µM) -0.422; (50 µM) -0.388.

In the case of “DOK3_Q7L591_493_KGPAPCDRP (UniProt Q7L591)”, the “probe-labelled cysteine peptide fold change” value is -0.0118 (10 µM) and 0.0304 (50 µM).

Take “CPSF3_Q9UKF6_223_FCNTVHDIVNR (UniProt Q9UKF6)”: the “probe-labelled cysteine peptide fold change” value is -0.0667 (10 µM) and -0.11 (50 µM).

For the target “DYNC1H1_Q14204_4438_QDLADVVQVCEGK (UniProt Q14204)”, the “probe-labelled cysteine peptide fold change” value by setting is: (10 µM) 0.0826; (50 µM) 0.0819.

Consider “DYNC1H1_Q14204_4644_GVAVLCTE (UniProt Q14204)”, for which the “probe-labelled cysteine peptide fold change” value (10 µM) came out at 0.0055 and the “probe-labelled cysteine peptide fold change” value (50 µM) came to 0.0643.

As for “CORO7_P57737_75_VAHLGCHSDLVTDLDFSPFDDFLLATGSADR (UniProt P57737)”, the “probe-labelled cysteine peptide fold change” value by setting is: (10 µM) 0.031; (50 µM) 0.0305.

In the case of “DUS3L_Q96G46_396_TVEVDFVDINVGCPIDLVYKK (UniProt Q96G46)”, the “probe-labelled cysteine peptide fold change” value (10 µM) is -0.169 and the “probe-labelled cysteine peptide fold change” value (50 µM) was -0.11.

As to “CRELD1_Q96HD1_229_CSGPEESNCLQCK (UniProt Q96HD1)”, the “probe-labelled cysteine peptide fold change” value is 0.0143 (10 µM) and -0.197 (50 µM).

Turning to “DLEC1_Q9Y238_256_LEDSCR (UniProt Q9Y238)”, the “probe-labelled cysteine peptide fold change” value was 0.892 (10 µM) and 0.979 (50 µM).

“DCP2_Q8IU60_391_KLQDNFETDAVYDLPSSSEDQLLEHAEGQPVACNGHCK (UniProt Q8IU60)”: the “probe-labelled cysteine peptide fold change” value is -0.209 (10 µM) and -0.464 (50 µM).

On to “DUSP3_P51452_171_EIGPNDGFLAQLCQLNDR (UniProt P51452)”, for which the “probe-labelled cysteine peptide fold change” value is, setting by setting: (10 µM) -0.408; (50 µM) -0.0736.

In the case of “DIDO1_Q9BTC0_455_CGAQAGIK (UniProt Q9BTC0)”, the “probe-labelled cysteine peptide fold change” value was -0.117 (10 µM) and -0.185 (50 µM).

Consider “DDX59_Q5T1V6_208_QQLGILVQGQEVTRPIIDFEHCSLPEVLNHNLKK (UniProt Q5T1V6)”, for which the “probe-labelled cysteine peptide fold change” value (10 µM) is -0.239 and the “probe-labelled cysteine peptide fold change” value (50 µM) is -0.182.

“DSTN_P60981_39_AVIFCLSADK (UniProt P60981)”: the “probe-labelled cysteine peptide fold change” value (10 µM) is -0.0558 and the “probe-labelled cysteine peptide fold change” value (50 µM) was -0.00534.

Take “DHCR24_Q15392_393_CLQQALHTFQNDIHVYPIWLCPFILPSQPGLVHPK (UniProt Q15392)”: the “probe-labelled cysteine peptide fold change” value runs as follows: (10 µM) 0.14; (50 µM) -0.425.

With “DNMT1_P26358_580_HAQFVVEQVESYDEAGDSDEQPIFLTPCMR (UniProt P26358)”, the “probe-labelled cysteine peptide fold change” value was found to be 0.0642 (10 µM) and 0.604 (50 µM).

On to “DCP1A_Q9NPI6_39_QHDPYITSIADLTGQVALYTFCPK (UniProt Q9NPI6)”, for which the “probe-labelled cysteine peptide fold change” value came out at 0.179 (10 µM) and 0.205 (50 µM).

On to “DDX46_Q7L014_501_RGAEIIVCTPGR (UniProt Q7L014)”, for which the “probe-labelled cysteine peptide fold change” value stood at 0.161 (10 µM) and 0.296 (50 µM).

For “COX17_Q14061_23+24_KPLKPCCACPETK (UniProt Q14061)”, the “probe-labelled cysteine peptide fold change” value is -0.386 (10 µM) and -0.745 (50 µM).

For “CTNNA2_P26232_792_IALYCHQLNICSK (UniProt P26232)”, the “probe-labelled cysteine peptide fold change” value is -0.0111 (10 µM) and 0.118 (50 µM).

Regarding “DCAF10_Q5QP82_412_NSLEVVTPEVLGESDHGNCITSLQLHPK (UniProt Q5QP82)”, the “probe-labelled cysteine peptide fold change” value is 0.152 (10 µM) and -0.291 (50 µM).

Turning to “DOK3_Q7L591_323_LPELTRPQPCPLPR (UniProt Q7L591)”, the “probe-labelled cysteine peptide fold change” value is 0.463 (10 µM) and -0.185 (50 µM).

As to “DAZAP1_Q96EP5_63_DPNCVGTVLASR (UniProt Q96EP5)”, the “probe-labelled cysteine peptide fold change” value turned out to be 0.186 (10 µM) and 0.402 (50 µM).

Take “DDX42_Q86XP3_339+346_ELCQQIHAECK (UniProt Q86XP3)”: the “probe-labelled cysteine peptide fold change” value reads like this: (10 µM) -0.0625; (50 µM) -0.045.

For “CORO1C_Q9ULV4_39_VTWDSSFCAVNPR (UniProt Q9ULV4)”, the “probe-labelled cysteine peptide fold change” value was 0.0602 (10 µM) and -0.0375 (50 µM).

Turning to “DGKZ_Q13574_876_EASVPLGTVVVPGDSDLELCR (UniProt Q13574)”, the “probe-labelled cysteine peptide fold change” value is 0.514 (10 µM) and 0.581 (50 µM).

“DOP1B_Q9Y3R5_70_LAQCLHPALPSGVHLK (UniProt Q9Y3R5)”: the “probe-labelled cysteine peptide fold change” value runs as follows: (10 µM) 0.262; (50 µM) 0.136.

The values are drawn from the supplement of paper PMC12067093, “Discovery and optimisation of a covalent ligand for TRIM25 and its application to targeted protein ubiquitination” (Chemical Science, 2025).
